Measurements taken from the supplement of paper PMC12282887.
± gives the standard deviation of the averaged measurements.

How the values were obtained:
Test in all cases: promoter activity interaction Z-score (Lux/OD deviation from empty-vector control); higher = stronger promoter induction by the compound
[1] = system: E. coli BW25113 acrABp lux reporter
Method in brief: (§1)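 E. coli BW25113 (wild type or marA, soxS or rob deletion) carrying low-copy luxCDABE promoter reporters grew in 40 µl LB Lennox in 384-well plates at 37°C. Each compound was tested at four 1:2 dilutions in biological duplicates. OD600 and luminescence were read every 30 min for 12 h. Areas were taken over 0–8 h (wild type) or 1–9 h (mutants), and wells below 10% of median growth area were removed. The score is the Z-transformed residual of growth-normalised luminescence fitted against the empty-vector control.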

[2] = system: E. coli BW25113 micFp lux reporter
Method in brief: as §1

[3] = system: E. coli BW25113 ompFp lux reporter
Method in brief: as §1

[4] = system: E. coli BW25113 robp lux reporter
Method in brief: as §1

[5] = system: E. coli BW25113 soxSp lux reporter
Method in brief: as §1

[6] = system: E. coli BW25113 tolCp lux reporter
Method in brief: as §1

[7] = 0.034 µg/ml, genetic background: wild type
[8] = 0.034 µg/ml, genetic background: ΔmarA
[9] = 0.034 µg/ml, genetic background: Δrob
[10] = 0.034 µg/ml, genetic background: ΔsoxS
[11] = 0.067 µg/ml, genetic background: wild type
[12] = 0.067 µg/ml, genetic background: ΔmarA
[13] = 0.067 µg/ml, genetic background: Δrob
[14] = 0.067 µg/ml, genetic background: ΔsoxS
[15] = 0.13 µg/ml, genetic background: wild type
[16] = 0.13 µg/ml, genetic background: ΔmarA
[17] = 0.13 µg/ml, genetic background: Δrob
[18] = 0.13 µg/ml, genetic background: ΔsoxS
[19] = 0.27 µg/ml, genetic background: wild type
[20] = 0.27 µg/ml, genetic background: ΔmarA
[21] = 0.27 µg/ml, genetic background: Δrob
[22] = 0.27 µg/ml, genetic background: ΔsoxS

## CCN1CCN(C(=O)N[C@@H](C(=O)N[C@@H]2C(=O)N3[C@@H]2SC(C)(C)[C@@H]3C(=O)O)c2ccccc2)C(=O)C1=O [Piperacillin]
[1]; [7]
  promoter activity interaction Z-score: -0.232 ± 0.0098
[1]; [8]
  promoter activity interaction Z-score: -0.0362 ± 0.011
[1]; [9]
  promoter activity interaction Z-score: 0.0917 ± 0.12
[1]; [10]
  promoter activity interaction Z-score: -0.171 ± 0.35
[1]; [11]
  promoter activity interaction Z-score: -0.00951 ± 0.16
[1]; [12]
  promoter activity interaction Z-score: -0.975 ± 0.12
[1]; [13]
  promoter activity interaction Z-score: -0.296 ± 0.13
[1]; [14]
  promoter activity interaction Z-score: 0.0579 ± 0.55
[1]; [15]
  promoter activity interaction Z-score: -0.124 ± 0.2
[1]; [16]
  promoter activity interaction Z-score: 0.866 ± 1.5
[1]; [17]
  promoter activity interaction Z-score: 0.0632 ± 0.21
[1]; [18]
  promoter activity interaction Z-score: -0.295 ± 0.39
[1]; [19]
  promoter activity interaction Z-score: -0.155 ± 0.22
[1]; [20]
  promoter activity interaction Z-score: 1.08 ± 0.93
[1]; [21]
  promoter activity interaction Z-score: 0.045 ± 0.16
[1]; [22]
  promoter activity interaction Z-score: -0.703 ± 0.75
[2]; [7]
  promoter activity interaction Z-score: 0.00552 ± 0.088
[2]; [8]
  promoter activity interaction Z-score: -0.146 ± 0.15
[2]; [9]
  promoter activity interaction Z-score: -0.0761 ± 0.045
[2]; [10]
  promoter activity interaction Z-score: -0.264 ± 0.15
[2]; [11]
  promoter activity interaction Z-score: 0.13 ± 0.05
[2]; [12]
  promoter activity interaction Z-score: 0.0167 ± 0.14
[2]; [13]
  promoter activity interaction Z-score: -0.0679 ± 0.059
[2]; [14]
  promoter activity interaction Z-score: -0.148 ± 0.27
[2]; [15]
  promoter activity interaction Z-score: -0.112 ± 0.27
[2]; [16]
  promoter activity interaction Z-score: -0.0842 ± 0.077
[2]; [17]
  promoter activity interaction Z-score: -0.0193 ± 0.093
[2]; [18]
  promoter activity interaction Z-score: -0.266 ± 0.18
[2]; [19]
  promoter activity interaction Z-score: -0.272 ± 0.16
[2]; [20]
  promoter activity interaction Z-score: -0.139 ± 0.059
[2]; [21]
  promoter activity interaction Z-score: -0.0211 ± 0.15
[2]; [22]
  promoter activity interaction Z-score: -0.639 ± 0.054
[3]; [7]
  promoter activity interaction Z-score: -0.0853 ± 0.096
[3]; [8]
  promoter activity interaction Z-score: 0.15 ± 0.27
[3]; [9]
  promoter activity interaction Z-score: -0.247 ± 0.24
[3]; [10]
  promoter activity interaction Z-score: -0.152 ± 0.042
[3]; [11]
  promoter activity interaction Z-score: 0.324 ± 0.3
[3]; [12]
  promoter activity interaction Z-score: -0.184 ± 0.32
[3]; [13]
  promoter activity interaction Z-score: 0.0351 ± 0.21
[3]; [14]
  promoter activity interaction Z-score: 0.0638 ± 0.27
[3]; [15]
  promoter activity interaction Z-score: 0.0298 ± 0.29
[3]; [16]
  promoter activity interaction Z-score: 0.086 ± 0.054
[3]; [17]
  promoter activity interaction Z-score: -0.035 ± 0.23
[3]; [18]
  promoter activity interaction Z-score: -0.0829 ± 0.38
[3]; [19]
  promoter activity interaction Z-score: 0.489 ± 0.45
[3]; [20]
  promoter activity interaction Z-score: 0.879 ± 0.27
[3]; [21]
  promoter activity interaction Z-score: 1.38 ± 0.61
[3]; [22]
  promoter activity interaction Z-score: 0.0824 ± 1.4
[4]; [7]
  promoter activity interaction Z-score: 0.0506 ± 0.23
[4]; [8]
  promoter activity interaction Z-score: -0.0397 ± 0.005
[4]; [9]
  promoter activity interaction Z-score: 0.283 ± 0.84
[4]; [10]
  promoter activity interaction Z-score: -0.0239 ± 0.021
[4]; [11]
  promoter activity interaction Z-score: 0.564 ± 0.3
[4]; [12]
  promoter activity interaction Z-score: 0.263 ± 0.19
[4]; [13]
  promoter activity interaction Z-score: 0.443 ± 0.078
[4]; [14]
  promoter activity interaction Z-score: 0.154 ± 0.23
[4]; [15]
  promoter activity interaction Z-score: 0.0585 ± 0.068
[4]; [16]
  promoter activity interaction Z-score: 0.404 ± 0.017
[4]; [17]
  promoter activity interaction Z-score: 0.606 ± 0.011
[4]; [18]
  promoter activity interaction Z-score: 0.00285 ± 0.0042
[4]; [19]
  promoter activity interaction Z-score: 0.179 ± 0.51
[4]; [20]
  promoter activity interaction Z-score: 0.636 ± 0.1
[4]; [21]
  promoter activity interaction Z-score: 0.356 ± 0.1
[4]; [22]
  promoter activity interaction Z-score: -0.904 ± 1.2
[5]; [7]
  promoter activity interaction Z-score: -0.0446 ± 0.039
[5]; [8]
  promoter activity interaction Z-score: -0.141 ± 0.061
[5]; [9]
  promoter activity interaction Z-score: 0.0401 ± 0.031
[5]; [10]
  promoter activity interaction Z-score: -0.0874 ± 0.14
[5]; [11]
  promoter activity interaction Z-score: 0.017 ± 0.053
[5]; [12]
  promoter activity interaction Z-score: -0.00164 ± 0.038
[5]; [13]
  promoter activity interaction Z-score: 0.126 ± 0.088
[5]; [14]
  promoter activity interaction Z-score: 0.0907 ± 0.13
[5]; [15]
  promoter activity interaction Z-score: -0.0137 ± 0.014
[5]; [16]
  promoter activity interaction Z-score: -0.056 ± 0.022
[5]; [17]
  promoter activity interaction Z-score: -0.105 ± 0.013
[5]; [18]
  promoter activity interaction Z-score: -0.0509 ± 0.17
[5]; [19]
  promoter activity interaction Z-score: -0.122 ± 0.084
[5]; [20]
  promoter activity interaction Z-score: -0.184 ± 0.011
[5]; [21]
  promoter activity interaction Z-score: -0.0489 ± 0.12
[5]; [22]
  promoter activity interaction Z-score: -0.233 ± 0.7
[6]; [7]
  promoter activity interaction Z-score: 0.0285 ± 0.87
[6]; [8]
  promoter activity interaction Z-score: -0.171 ± 0.024
[6]; [9]
  promoter activity interaction Z-score: -0.382 ± 0.53
[6]; [10]
  promoter activity interaction Z-score: 0.0095 ± 1.5
[6]; [11]
  promoter activity interaction Z-score: 0.334 ± 0.13
[6]; [12]
  promoter activity interaction Z-score: 0.917 ± 0.67
[6]; [13]
  promoter activity interaction Z-score: 0.279 ± 0.2
[6]; [14]
  promoter activity interaction Z-score: -0.332 ± 0.83
[6]; [15]
  promoter activity interaction Z-score: -0.441 ± 0.82
[6]; [16]
  promoter activity interaction Z-score: -0.635 ± 0.38
[6]; [17]
  promoter activity interaction Z-score: 0.0967 ± 0.77
[6]; [18]
  promoter activity interaction Z-score: -0.574 ± 0.84
[6]; [19]
  promoter activity interaction Z-score: -0.552 ± 0.3
[6]; [20]
  promoter activity interaction Z-score: 0.498 ± 0.032
[6]; [21]
  promoter activity interaction Z-score: 0.489 ± 0.43
[6]; [22]
  promoter activity interaction Z-score: -0.895 ± 0.62
